Test results reported in PubChem BioAssay (Tox21).
Results filed as inconclusive are left out. Active and inactive are the calls of the source. Unless noted, calls follow the shape of the dose curve; as a rule, active = well fitted curve in the direction sought with a large enough effect in the repeat runs; inconclusive = weak or mixed curves; inactive = no such curve, though single readings can be large; an effect the other way counts as inactive or inconclusive.

Experiments:
[1] = qHTS assay to identify aromatase inhibitors - cell viability counter screen (AID 743084);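 also: cells stimulated with testosterone during compound exposure; nearly all actives have a fitted effect of over 55% in size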; also: potency is read from the fitted curve at half-maximal effect
[2] = biological target: Aryl hydrocarbon receptor (Homo sapiens) (UniProt P35869); test: qHTS assay to identify small molecule that activate the aryl hydrocarbon receptor (AhR) signaling pathway (AID 743085); also: nearly all actives have a fitted effect of over 15% in size; also: potency is read from the fitted curve at half-maximal effect;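 as to activation: HG2L7.5c1 human HepG2 liver cells with stably integrated DRE-driven firefly reporter; series mostly up to about 70 µM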
Aryl hydrocarbon receptor (Homo sapiens), sequence (P35869 whole entry, looked up): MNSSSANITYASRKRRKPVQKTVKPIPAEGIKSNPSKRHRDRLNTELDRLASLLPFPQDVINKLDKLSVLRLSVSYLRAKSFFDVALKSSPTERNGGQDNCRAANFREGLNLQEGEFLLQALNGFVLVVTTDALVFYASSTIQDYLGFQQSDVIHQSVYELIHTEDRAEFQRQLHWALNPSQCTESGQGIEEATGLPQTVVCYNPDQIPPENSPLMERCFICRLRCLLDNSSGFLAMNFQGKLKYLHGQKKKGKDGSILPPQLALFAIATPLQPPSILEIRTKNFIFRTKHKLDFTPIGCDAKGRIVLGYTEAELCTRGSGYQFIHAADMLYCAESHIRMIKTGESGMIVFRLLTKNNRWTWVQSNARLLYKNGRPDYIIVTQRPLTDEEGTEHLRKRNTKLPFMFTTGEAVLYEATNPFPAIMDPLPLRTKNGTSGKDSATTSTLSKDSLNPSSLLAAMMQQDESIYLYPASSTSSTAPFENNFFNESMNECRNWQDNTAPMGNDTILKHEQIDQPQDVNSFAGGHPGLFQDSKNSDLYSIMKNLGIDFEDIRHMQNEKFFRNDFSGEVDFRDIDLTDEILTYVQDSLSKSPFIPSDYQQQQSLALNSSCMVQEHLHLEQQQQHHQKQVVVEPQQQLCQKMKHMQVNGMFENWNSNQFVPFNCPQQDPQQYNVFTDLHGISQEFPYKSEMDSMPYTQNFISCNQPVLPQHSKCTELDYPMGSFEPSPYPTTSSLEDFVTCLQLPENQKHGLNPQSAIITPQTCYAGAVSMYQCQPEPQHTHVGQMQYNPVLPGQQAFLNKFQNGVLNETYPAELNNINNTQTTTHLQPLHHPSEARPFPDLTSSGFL
Outline: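 HepG2 cells stably carrying a 20-DRE firefly luciferase reporter (HG2L7.5c1) treated with compound for 24 hr at 37C. Luciferase read by ONE-Glo luminescence, with CellTiter-Fluor viability read first.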

[3] = qHTS assay to identify small molecule that activate the aryl hydrocarbon receptor (AhR) signaling pathway - cell viability counter screen (AID 743086); also: nearly all actives have a fitted effect of over 45% in size; also: potency is read from the fitted curve at half-maximal effect
Outline: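 Cytotoxicity counter screen: CellTiter-Fluor signal (30 min, 37 C) in 4000 HepG2 cells/well carrying the DRE-luciferase reporter, following 24 h compound exposure at 37 C.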

[4] = biological target: Peroxisome proliferator-activated receptor gamma (Homo sapiens) (UniProt P37231); test: qHTS assay to identify small molecule agonists of the peroxisome proliferator-activated receptor gamma (PPARg) signaling pathway (AID 743094; active = well fitted activation curve with a large enough effect in the signal ratio in the repeat runs, not every such curve was filed as active; the % refers to the signal ratio)
Peroxisome proliferator-activated receptor gamma (Homo sapiens), sequence (P37231 whole entry, looked up): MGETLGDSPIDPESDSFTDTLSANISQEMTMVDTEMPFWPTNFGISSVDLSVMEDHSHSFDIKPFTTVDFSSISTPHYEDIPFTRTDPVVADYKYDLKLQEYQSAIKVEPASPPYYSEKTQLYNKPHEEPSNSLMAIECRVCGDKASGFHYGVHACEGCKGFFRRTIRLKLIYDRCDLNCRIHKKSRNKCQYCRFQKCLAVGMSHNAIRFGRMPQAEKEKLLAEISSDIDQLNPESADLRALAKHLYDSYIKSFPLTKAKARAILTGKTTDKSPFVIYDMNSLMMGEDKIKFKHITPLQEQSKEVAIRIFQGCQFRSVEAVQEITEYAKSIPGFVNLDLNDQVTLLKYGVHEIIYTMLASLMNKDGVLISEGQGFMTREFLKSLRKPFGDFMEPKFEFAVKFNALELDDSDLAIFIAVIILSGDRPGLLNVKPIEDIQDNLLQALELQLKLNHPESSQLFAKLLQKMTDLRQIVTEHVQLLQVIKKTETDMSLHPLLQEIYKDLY
Outline: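 Cell-based bla reporter, HEK293H background, PPARg-driven UAS. Pre-incubation 5 h, 37C, 5% CO2. Compound 17 h, 37C. Substrate 1 h RT; fluorescence.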

[5] = qHTS assay for small molecule agonists of the antioxidant response element (ARE) signaling pathway - cell viability counter screen (AID 743203; calls by dose curve; also: nearly all actives have a fitted effect of over 55% in size; also: potency is read from the fitted curve at half-maximal effect)
Outline: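 Measured in the same wells as the beta-lactamase ARE reporter, this read-out is CellTiter-Glo luminescence from HepG2 ARE-bla cells given compounds for 16 hrs.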

[6] = qHTS assay for small molecule activators of the heat shock response signaling pathway - cell viability counter screen (AID 743209); also: nearly all actives have a fitted effect of over 50% in size; also: potency is read from the fitted curve at half-maximal effect
Outline: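 Same-well multiplex: after 2.5 h room-temperature incubation with LiveBLAzer B/G substrate and fluorescence reading, CellTiter-Glo reagent was added to HSE-bla HeLa cells that had received compound for 5 h at 37 C; luminescence read after 30 min.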

[7] = qHTS assay to identify small molecule antagonists of the peroxisome proliferator-activated receptor gamma (PPARg) signaling pathway - cell viability counter screen (AID 743194); also: nearly all actives have a fitted effect of over 55% in size; also: potency is read from the fitted curve at half-maximal effect
Outline: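 Viability was measured as CellTiter-Glo luminescence in GeneBLAzer PPARg UAS-bla HEK293H cells. These cells had been exposed 17 h at 37 C to compounds together with rosiglitazone at 50 nM final, with the beta-lactamase readout taken in the same wells.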

[8] = qHTS assay for small molecule agonists of the antioxidant response element (ARE) signaling pathway (AID 743202; active = well fitted activation curve with a large enough effect in the signal ratio in the repeat runs, not every such curve was filed as active; the % refers to the signal ratio; also: potency is read from the fitted curve at half-maximal effect)
Outline: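 Beta-lactamase reporter activity, read as fluorescence intensity, reflects ARE/Nrf2 pathway induction in HepG2 cells after 16 h compound exposure at 37 C; substrate loading was 2 h at room temperature.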

[9] = qHTS assay for small molecule activators of the heat shock response signaling pathway (AID 743210; active = well fitted activation curve with a large enough effect in the signal ratio in the repeat runs, with a control signal flat, not every such curve was filed as active; the % refers to the signal ratio;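 also: HeLa cells with beta-lactamase reporter driven by heat shock elements; series mostly up to about 63 µM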)
Outline: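 Fluorescence from a cleaved B/G FRET substrate (2.5 h, room temp) reports HSE-driven beta-lactamase in HeLa cells treated 5 h at 37 C with DMSO-dissolved compounds.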

[10] = biological target: Peroxisome proliferator-activated receptor gamma (Homo sapiens) (UniProt P37231); test: qHTS assay to identify small molecule antagonists of the peroxisome proliferator-activated receptor gamma (PPARg) signaling pathway (AID 743191; calls by dose curve; also: series mostly up to about 63 µM; nearly all actives have a fitted effect of over 30% in size)
Outline: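 Beta-lactamase reporter under UAS control in HEK293H PPARg-bla cells; compound treatment 17 h at 37C. Read-out: fluorescence intensity after 1 h room-temperature incubation with LiveBLAzer B/G FRET substrate.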

Measured: Potency

NCCO/C=C/[C@H](N)C(=O)O
inactive: [1] | [2] | [3] | [4]

CCCCCCCCCCCCCCCCC(C(=O)O)C(O)(CC(=O)O)C(=O)O (configuration not stated)
inactive: [1] | [2] | [3] | [4]
active: [5] 21.1 µM | [6] 29.8 µM

CC(C)c1ccc2sc3ccccc3c(=O)c2c1
inactive: [1] | [3] | [7] | [5]
active: [2] 30.6 µM | [8] 9.69 µM

CC(=O)NC[C@H]1CN(c2ccc(N3CCOCC3)c(F)c2)C(=O)O1
inactive: [1] | [2] | [3] | [4]

O=C1CCC/C=C\CCCCCCCCCC1
not listed: [4] | [9] | [10]
inactive: all other assays above

CN(C/C=C/c1ccccc1)Cc1cccc2ccccc12
not listed: [10]
inactive: all other assays above

C[S+](C)CCC(N)C(=O)O (configuration not stated)
inactive: [1] | [2] | [3] | [4]

O=C1OC(=O)c2cc(-c3ccc4c(c3)C(=O)OC4=O)ccc21
not listed: [6] | [8] | [9]
inactive: all other assays above

O=C(O)/C=C/C(=O)Nc1ccc(S(=O)(=O)Nc2nccs2)cc1
inactive: [1] | [2] | [3] | [4]

Cc1ccc(Cl)c(N)c1Cl
not listed: [8] | [9]
inactive: all other assays above

CCOc1ccc([N+](=O)[O-])cc1
inactive: [2] | [3]
active: [1] 55.3 µM | [6] 44.3 µM

CN(C)CCC(O)(c1ccccc1)c1ccccc1Cl (configuration not stated)
inactive: [1] | [2] | [4]

CC(=O)OCC(=O)[C@@]1(O)CC[C@H]2[C@@H]3C[C@H](C)C4=CC(=O)C=C[C@]4(C)[C@H]3[C@@H](O)C[C@@]21C
inactive: [1] | [2] | [3] | [4]

CN(C[C@@H](CC[N+]12CCC(C3CCCCC3)(CC1)CC2)c1ccc(Cl)c(Cl)c1)C(=O)c1cc(C(F)(F)F)cc(C(F)(F)F)c1
inactive: [2]
active: [1] 61.1 µM | [3] 54.5 µM | [7] 54.9 µM | [5] 30.6 µM | [6] 24.5 µM

CSCC[C@H](NC(=O)[C@H](Cc1ccc(OS(=O)(=O)O)cc1)NC(=O)[C@@H](N)CC(=O)O)C(=O)NCC(=O)N[C@@H](Cc1c[nH]c2ccccc12)C(=O)N[C@@H](CCSC)C(=O)N[C@@H](CC(=O)O)C(=O)N[C@@H](Cc1ccccc1)C(N)=O
inactive: [1] | [2] | [3] | [4]

O=[N+]([O-])c1ccc(O)c2ncccc12
active: [1] 10.6 µM | [2] 3.35 µM
inactive: [3] | [10] | [7] | [6]

NC(=S)NS(=O)(=O)c1ccc(N)cc1
inactive: [1] | [2] | [3] | [4]

O=C(N[C@H](CO)[C@H](O)c1ccc([N+](=O)[O-])cc1)C(Cl)Cl
inactive: [1] | [2] | [3] | [4] | [5] | [6]

CC(C)COC(=O)OCN1C(=O)CN(CCN2CC(=O)N(COC(=O)OCC(C)C)C(=O)C2)CC1=O
inactive: [1] | [2] | [3] | [4]

CCCCCCCCCC[N+](C)(CCCCCCCCCC)CCC[Si](OC)(OC)OC
inactive: [2]
active: [1] 61.1 µM | [7] 30.9 µM | [6] 13.8 µM

C[C@H]1O[C@@H](O[C@H]2CC[C@@]3(C)[C@H](CC[C@@H]4[C@@H]3C[C@@H](O)[C@]3(C)[C@@H](C5=CC(=O)OC5)CC[C@]43O)C2)C[C@H](O)[C@@H]1O[C@H]1C[C@H](O)[C@H](O[C@H]2C[C@H](O)[C@H](O[C@@H]3O[C@H](CO)[C@@H](O)[C@H](O)[C@H]3O)[C@@H](C)O2)[C@@H](C)O1
active: [7] 0.15 µM | [5] 0.075 µM | [6] 1.06 µM
inactive: [1] | [2] | [3]

CN1C(=O)C[C@@H](C(=O)N[C@@H](Cc2cnc[nH]2)C(=O)N2CCC[C@H]2C(N)=O)NC1=O
inactive: [1] | [2] | [3] | [4]

O=C(O)C[C@H](O)C[C@H](O)/C=C/c1c(C2CC2)nc2ccccc2c1-c1ccc(F)cc1
inactive: [1] | [2] | [3] | [4]

NCc1cccc(C2CCN(C(=O)c3ccc(C#Cc4ccccc4F)o3)CC2)c1
inactive: [2] | [4]
active: [1] 61.1 µM | [7] 19.5 µM | [5] 48.6 µM

CC(C)Cc1ccc([C@H](C)C(=O)O)cc1
inactive: [1] | [2] | [4]

CNC(=O)C[C@@H](N)C(=O)N[C@@H](C(=O)N[C@@H]1C(=O)N2[C@@H]1SC(C)(C)[C@@H]2C(=O)O)c1ccc(O)cc1
inactive: [1] | [2] | [3] | [4]

c1ccc2cc3c4ccccc4c4ccccc4c3cc2c1
active: [2] 0.0973 µM | [8] 1.94 µM
inactive: [1] | [3] | [7] | [5]

N#Cc1c(N(CC(=O)O)CC(=O)O)sc(C(=O)O)c1CC(=O)O
inactive: [1] | [2] | [3] | [4]

COc1cc2c(cc1OC)[C@@H](Cc1cc(OC)c(OC)c(OC)c1)[N+](C)(CCCOC(=O)CC/C=C/CCC(=O)OCCC[N+]1(C)CCc3cc(OC)c(OC)cc3[C@H]1Cc1cc(OC)c(OC)c(OC)c1)CC2 (some centres not stated)
inactive: [1] | [3]

C[C@@H]1O[C@@H]1P(=O)(O)O
inactive: [1] | [3] | [4]

CN[C@H](CC(C)C)C(=O)N[C@H]1C(=O)N[C@@H](CC(N)=O)C(=O)N[C@H]2C(=O)N[C@H]3C(=O)N[C@H](C(=O)N[C@@H](C(=O)O)c4cc(O)cc(O)c4-c4cc3ccc4O)[C@H](O)c3ccc(c(Cl)c3)Oc3cc2cc(c3O[C@@H]2O[C@H](CO)[C@@H](O)[C@H](O)[C@H]2O[C@H]2C[C@](C)(N)C(O)[C@H](C)O2)Oc2ccc(cc2Cl)[C@H]1O (some centres not stated)
inactive: [1] | [3] | [4]

Nc1cc(Cl)c(NC2=NCCN2)c(Cl)c1
inactive: [1] | [3] | [4]

CCCCCCOC(=O)c1cccnc1
inactive: [1] | [3] | [4]

O=C(O)[C@H]1CN(C/C=C/P(=O)(O)O)CCN1
inactive: [1] | [3]

CCCCCCCCCCCCCCCC(=O)OC[C@H](COP(=O)([O-])OCC[N+](C)(C)C)OC(=O)CCCCCCCCCCCCCCC
inactive: [1] | [3] | [4]

C/C=C/C1=C(C(=O)O)N2C(=O)[C@@H](NC(=O)[C@H](N)c3ccc(O)cc3)[C@H]2SC1
inactive: [1] | [3]

C[C@@H]1O[C@@H](OC[C@H]2O[C@@H](Oc3c(-c4ccc(OCCO)c(OCCO)c4)oc4cc(OCCO)cc(O)c4c3=O)[C@H](O)[C@@H](O)[C@@H]2O)[C@H](O)[C@H](O)[C@H]1O
inactive: [1] | [3] | [4]

COC(=O)C(CN)c1c[nH]c2ccc(OC)cc12 (configuration not stated)
inactive: [1] | [3] | [4]

C1CCc2nnnn2CC1
inactive: [1] | [3] | [4]

Cc1ccc(C(C)(C)c2ccc(C)cc2)cc1
inactive: [1] | [3] | [4]

CC(C)[N+]1(C)[C@@H]2CC[C@H]1CC(OC(=O)C(CO)c1ccccc1)C2 (some centres not stated)
inactive: [1] | [3] | [4]

O=C(O)COc1ccccc1/C=N/NC(=O)c1ccncc1
inactive: [1] | [3] | [4]

Nc1nc(/C(=C/CC(=O)O)C(=O)N[C@@H]2C(=O)N3C(C(=O)O)=CCS[C@H]23)cs1
inactive: [1] | [3] | [4]

NC(=O)[C@@H]1C[C@]2(NC(=O)NC2=O)c2cc(F)ccc2O1
inactive: [1] | [3] | [4]

C=C1C(=C/C=C2\CCC[C@]3(C)[C@@H]([C@H](C)CCCC(C)C)CC[C@@H]23)C[C@@H](O)C[C@@H]1O
inactive: [1] | [3]

NC(=O)CC[C@@H]1NC(=O)[C@H](Cc2ccccc2)NC(=O)[C@H](Cc2ccc(O)cc2)NC(=O)[C@@H](N)CSSC[C@@H](C(=O)N2CCC[C@H]2C(=O)N[C@@H](CCCN=C(N)N)C(=O)NCC(N)=O)NC(=O)[C@H](CC(N)=O)NC1=O
inactive: [1] | [3] | [4]

CCC(O)c1ccccc1 (configuration not stated)
inactive: [1] | [3] | [4]

C/C(=C\C(=O)OCCCCCCCCC(=O)O)C[C@@H]1OC[C@H](C[C@@H]2O[C@H]2[C@@H](C)[C@H](C)O)[C@@H](O)[C@H]1O
inactive: [1] | [3] | [4]

CSCCC(N)C(=O)O (configuration not stated)
inactive: [1] | [3] | [4]

C=C(Nc1ccc(OCC)cc1)Nc1ccc(OCC)cc1
inactive: [1] | [3] | [4]

CC1(C)S[C@@H]2[C@H](NC(=O)[C@H](N)c3ccc(O)cc3)C(=O)N2[C@H]1C(=O)O
inactive: [1] | [3]

CC(C)(COP(=O)(O)OP(=O)(O)OC[C@H]1O[C@@H](n2cnc3c(N)ncnc32)[C@H](O)[C@@H]1OP(=O)(O)O)C(O)C(=O)NCCC(=O)NCCS (some centres not stated)
inactive: [1] | [3] | [4]

NS(=O)(=O)c1cc(Cl)c(Cl)c(S(N)(=O)=O)c1
inactive: [1] | [3]

c1ccc(-n2cnnn2)cc1
inactive: [1] | [3] | [4]

CCN1CCCC1CNC(=O)c1cc(S(=O)(=O)CC)ccc1OC (configuration not stated)
inactive: [1] | [3] | [4]

CCCCC/C=C\C=C\C(=O)OCC
active: [1] 56.8 µM
inactive: [3]

COc1cc2c(cc1O)CCN[C@]21CS[C@@H]2c3c(OC(C)=O)c(C)c4c(c3[C@H](COC1=O)N1[C@@H]2[C@H]2c3c(cc(C)c(OC)c3O)C[C@@H]([C@@H]1O)N2C)OCO4
active: [1] 24.3 µM | [3] 0.0168 µM

CCOC(=O)Cc1ccc(-c2ccccc2)cc1
inactive: [1] | [3]

N=C(N)c1ccc(/C=C/c2ccc(C(=N)N)cc2O)cc1
inactive: [1] | [3] | [4]

CN(Cc1ccccc1)Cc1ccccc1
inactive: [1] | [3] | [4]
